Assay outcomes as filed in PubChem BioAssay.
Giardia kill: kills Giardia lamblia. 0.15% of 340,000 active. activity change, % at 7.66 µM, hits read low. Giardia lamblia trophozoite viability; in the data active = activity change below about -80%; inconclusive = between about -30% and that limit;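 note: parasites exposed to compound for two days anaerobically before the ATP read; % is set by controls: 0 for no effect and ±100 for the full control effect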
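Trophozoite viability was measured as ATP-dependent luminescence, read 15-30 min after reagent addition. Before that, parasites at 100 cells/well were exposed to compounds for 48 h, anaerobically, at 37 deg C.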
B2AR arrestin: beta2AR (human) beta-arrestin recruitment activity | beta-arrestin recruitment to beta2AR, cell-based reporter | 0.02% of 330,000 active | AID 492947 | Potency, µM (titrated, usually from 46.1 µM), without a hit: at the highest dose activation, most hits filed as activators; active = well fitted activation curve with a large enough effect; inconclusive = small, poorly fitted or top-dose-only effect;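 note: potency is the fitted concentration of half-maximal effect; 0% = DMSO controls and full agonism = EC100 isoproterenol or metaproterenol; nearly all actives have a fitted effect of over 65% in size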
D3 antag: blocks the human D3 dopamine receptor; D3R cells, DiscoveRx beta-arrestin luminescence, antagonist mode; stronger effect = lower value; 2.5% of 360,000 active; AID 652054; P35462; max response, negative = inhibition, %; in the data active = max response below about -50%; inconclusive = no clear call, values can overlap the other calls; note: % is set by controls: 0 for no effect and ±100 for the full control effect
Target sequence (P35462 whole entry, looked up): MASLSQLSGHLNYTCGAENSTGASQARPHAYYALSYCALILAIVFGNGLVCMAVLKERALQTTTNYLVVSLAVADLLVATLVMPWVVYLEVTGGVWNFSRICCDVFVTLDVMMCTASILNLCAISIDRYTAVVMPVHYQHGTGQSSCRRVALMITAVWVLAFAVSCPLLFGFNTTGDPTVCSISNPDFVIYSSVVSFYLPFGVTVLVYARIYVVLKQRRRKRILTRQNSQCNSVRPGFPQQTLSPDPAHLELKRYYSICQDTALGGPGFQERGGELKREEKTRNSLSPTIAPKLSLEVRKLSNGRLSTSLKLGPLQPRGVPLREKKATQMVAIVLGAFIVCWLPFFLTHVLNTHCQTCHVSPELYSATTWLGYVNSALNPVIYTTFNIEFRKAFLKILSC
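Cells plated overnight at 1500 cells/well, then exposed to library compounds with dopamine controls for 90 minutes at 37 degrees C. DiscoveRx reagent added for 30–60 minutes at room temperature; luminescence read, quantitative HTS format.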
DRD3 agonist: D3 dopamine receptor (human) agonism | D3R DiscoveRx beta-arrestin cells, luminescence, 90 min | max activation, % | 0.58% of 410,000 active; in the data active = max activation above about 30%; note: 0% is about no effect
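Agonist mode: compounds and dopamine controls were applied to plated cells for 90 min at 37 degrees C after an overnight attachment at 1500 cells/well. Luminescent read-out followed 30 - 60 minutes at room temperature with DiscoveRx detection reagent.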
* marks the source's active call; other numbers are inactive results. This is a sample that favours compounds with a hit; in the whole collection about 2.8% have one here.

Screening Cc1ccc[n+](CC(=O)Nc2cc(C(F)(F)F)ccc2Cl)c1 returned Giardia kill -1, B2AR arrestin 0%, D3 antag -79* and DRD3 agonist -36.
Screening COc1ccc(-c2nc3ccccc3o2)cc1NC(=O)c1cccc2c(Cl)cccc12 returned DRD3 agonist 3.
For CC1CN(CCCCN2C(=O)c3ccccc3C2=O)CC(C)O1 (stereo not drawn) the results were Giardia kill 21, B2AR arrestin 0%, D3 antag 1 and DRD3 agonist -18.
COc1ccc(CCNc2oc(Cc3cccc4ccccc34)nc2C#N)cc1OC was read as Giardia kill 7, B2AR arrestin 0%, D3 antag -60* and DRD3 agonist 5.
For O=C(CSc1ccc(-c2cccnc2)nn1)Nc1ccc(F)cc1 the results were Giardia kill -16, B2AR arrestin -1%, D3 antag -63* and DRD3 agonist -4.
CCC(C)C(NC(=O)OC(C)(C)C)C(=O)NC1COC2CC(n3ccc(=O)[nH]c3=O)OC12 (stereo not drawn) was read as Giardia kill 28.
For CCOC(=O)C1=C(C)NC2=C(C(=O)c3ccccc32)C1c1ccc([N+](=O)[O-])o1 (stereo not drawn) the results were Giardia kill -95*, B2AR arrestin 0%, D3 antag -4 and DRD3 agonist 2.
Screening Cc1oc(-c2ccc(Cl)cc2)nc1Cn1c(=O)cc(C)c2c(C)nn(-c3ccccc3)c21 returned DRD3 agonist 3.
For COc1cc(C2C(=O)N(C3CCCCCC3)CC(=O)N2CCc2ccccc2)ccc1OC(C)C (stereo not drawn) the results were DRD3 agonist -4.
For COc1cc(Br)cc(C=Nc2cccc(C(F)(F)F)c2)c1O the results were Giardia kill 6, B2AR arrestin -1%, D3 antag -81* and DRD3 agonist -14.
CCOc1ccc(Cn2c(CNS(=O)(=O)c3ccc(Cl)s3)nc3cccnc32)cc1 was read as DRD3 agonist 15.
`Cc1ccc(C(=O)c2cc([N+](=O)[O-])ccc2N2CCCCC2)cc1` gave Giardia kill -11, B2AR arrestin 0%, D3 antag -65* and DRD3 agonist -8.
S=c1[nH]nc(Cc2sc(-c3ccccc3)nc2-c2ccccc2)o1 was read as Giardia kill -29, B2AR arrestin 0%, D3 antag -67* and DRD3 agonist 4.
COc1ccc(NC(=O)C(=O)NNC(=O)c2cccs2)cc1 was read as Giardia kill 10, B2AR arrestin 0%, D3 antag -21 and DRD3 agonist -8.
Cc1ccc2c(c1)CO[C@@]21O[C@H](CCO)C[C@H](O)[C@H]1O was read as D3 antag inconclusive and DRD3 agonist 1.
COc1cc(NC(=O)c2ccc([N+](=O)[O-])o2)ccc1NC(=O)c1cccs1 was read as Giardia kill -102*, B2AR arrestin -1%, D3 antag inconclusive and DRD3 agonist -9.
`CCCCN1C(=O)C(CC(=O)NC2CCCCC2)CC(C(=O)N2CCOCC2)=C1C` (stereo not drawn) gave D3 antag -54* and DRD3 agonist 8.
For CC(C)(c1ccccc1)c1ccc(OCCCNCCO)cc1 the results were Giardia kill 8, B2AR arrestin 0%, D3 antag -75* and DRD3 agonist -3.
`CC(=O)N[C@@H](CCC(N)=O)C(=O)O` gave DRD3 agonist 4.
For C#CCOc1ccc(-c2nnc(Nc3ccc(NC(C)=O)cc3)c3ccccc23)cc1 the results were DRD3 agonist 9.
`CNC(=O)C[C@@H](N)C(=O)N[C@@H](C(=O)N[C@@H]1C(=O)N2[C@@H]1SC(C)(C)[C@@H]2C(=O)O)c1ccc(O)cc1` gave DRD3 agonist -12.
Screening Cc1cccc(C(=O)OCC(=O)NC(=O)NC2CCCCC2)c1 returned D3 antag -117* and DRD3 agonist 3.
COc1ccc(C(CNC(=O)C(C)(C)Oc2ccc(Cl)cc2)N2CCCC2)cc1 (stereo not drawn) was read as Giardia kill 1, B2AR arrestin -1%, D3 antag -114* and DRD3 agonist -4.
For CNC(=O)C1(C(F)(F)F)CC(CCCO)CCCO1 (stereo not drawn) the results were Giardia kill -7.
